# Whole data set: some 33,000 sequences, median “e-score” near -0.037, cut for the highest 2% near 0.34. This is one part of a sample in which the highest values are shown more often than they occur.
# Biological target: T1, GST-Rok (full length) (Bacillus subtilis subsp. subtilis str. …, UniProt O34857 1-191)
# T1 sequence: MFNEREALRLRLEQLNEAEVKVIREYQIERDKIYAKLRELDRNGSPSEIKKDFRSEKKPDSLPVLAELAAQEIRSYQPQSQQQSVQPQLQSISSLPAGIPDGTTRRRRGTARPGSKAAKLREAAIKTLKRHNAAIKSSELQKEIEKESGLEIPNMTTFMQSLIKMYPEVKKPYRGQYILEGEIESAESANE
# Test: protein binding microarray; Rok is a gene silencer of Bacillus subtilis; high values mean tight binding
# Settings: protein: recombinant; tags: GST (pTH5325, pDEST15-Magic modified); dsDNA, one strand shown
# In short: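 Every oligonucleotide joins a 25-mer constant primer to a 35-mer variable part drawn from a de Bruijn sequence of order 10, so each non-palindromic 8-mer appears at least 32 times and each palindromic 8-mer 16 times. The preference for every 8-mer is reported as a unitless, rank-based enrichment score (E-score). This score spans 0.5 for the most favored 8-mer to −0.5 for the most disfavored.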
row,Sequence,binding signal
1,CATATATA,0.38 E-score
2,CATACTCC,-0.0183 E-score
3,GTATTCAA,0.0317 E-score
4,CGCGGTTA,-0.0283 E-score
5,ATACTAAT,0.378 E-score
6,ACTGGACG,0.057 E-score
7,AAATTTAT,0.351 E-score
8,ACGTTAAG,-0.0138 E-score
9,GTACTGTA,0.155 E-score
10,CAGAAATA,0.303 E-score
11,CATAGCCG,-0.0675 E-score
12,CAATTATA,0.363 E-score
13,ATAAGAGA,-0.0183 E-score
14,AGTACTTG,0.297 E-score
15,TATATAGA,0.404 E-score
16,AGAAACTA,0.412 E-score
17,AATACTTC,0.235 E-score
18,GACAAACA,0.0661 E-score
19,CAAAACTG,-0.0906 E-score
20,TCTTAAGA,0.00924 E-score
21,TACATCTA,0.382 E-score
22,ATACTATA,0.396 E-score

row,Sequence,binding signal
1,GTCCCGGA,-0.141 E-score
2,ATACAAAA,0.278 E-score
3,TTATAAAA,0.236 E-score
4,CTATATTC,0.353 E-score
5,ACACTACG,-0.0357 E-score
6,GAGTACCA,-0.0678 E-score
7,ACTAAAAC,0.303 E-score
8,AAATGTAA,0.389 E-score
9,ACAGTGTC,0.114 E-score
10,CTACCTAC,0.346 E-score
11,AGTACTAA,0.357 E-score
12,GAAATCTA,0.345 E-score
13,CTAAGGGA,-0.154 E-score
14,GAGAGAGA,-0.124 E-score
15,ACCCTCGC,-0.0467 E-score
16,TATATATA,0.477 E-score
17,ATCGAAAA,0.0373 E-score
18,AACTTAAG,0.0622 E-score
19,CTGAACTA,0.203 E-score
20,CGTAGAAG,0.128 E-score
21,ACTTTCTC,0.0817 E-score
22,AATTGTAG,0.28 E-score

row,Sequence,binding signal
1,ACCTTAGA,0.00282 E-score
2,ATGCAGGA,0.0987 E-score
3,CTGCTTTA,0.0813 E-score
4,CAATTGTA,0.339 E-score
5,CTATGTCA,0.225 E-score
6,AATCTATG,0.174 E-score
7,GTTAACGA,0.241 E-score
8,TCTCTGCA,0.0197 E-score
9,CTTTCTAA,0.162 E-score
10,AGTCTGCG,0.0274 E-score
11,ACTATAAC,0.214 E-score
12,AAGAAGAG,-0.106 E-score
13,ATAGGTAC,0.219 E-score
14,GACTTCTA,0.0634 E-score
15,TATCAATA,0.343 E-score
16,ATGCGAGA,0.00939 E-score
17,AACACCGT,0.146 E-score
18,ATAATACA,0.237 E-score
19,AACCAGCT,-0.112 E-score
20,CATGCCGA,0.0242 E-score
21,GCCATTCA,0.0688 E-score
22,GCACTACC,-0.000872 E-score

row,Sequence,binding signal
1,AGTTAAAA,0.197 E-score
2,ATGTTGGC,0.0169 E-score
3,AGGAGTCC,-0.0508 E-score
4,GTAATGGA,0.266 E-score
5,CAGATTAG,0.083 E-score
6,ATAGTTCC,0.135 E-score
7,GTAATCCA,0.00713 E-score
8,AACTATAC,0.33 E-score
9,ATTCTACC,0.442 E-score
10,GAACTATC,0.292 E-score
11,CGTGCGGA,-0.0584 E-score
12,CGCGATGC,-0.0559 E-score
13,AGATATTG,0.196 E-score
14,ACACTACA,0.276 E-score
15,CAGAAGCG,-0.142 E-score
16,CACTAATA,0.277 E-score
17,ATTGATCG,0.0726 E-score
18,GATATAAA,0.33 E-score
19,TGTCCAAA,0.0695 E-score
20,AACCAGAG,-0.187 E-score
